# This is a sample that favours compounds with a hit; in the whole collection about 1.4% have one here.
# SARS PLpro yeast-1 – inhibitors of SARS-CoV papain-like protease in yeast | S. cerevisiae expressing SARS-CoV PLpro, growth rescue | Potency, µM (titrated, usually from 32.9 µM), most hits filed as activators | hit rate 0.19% among 330,000 | AID 485353; calls by dose curve; also: nearly all actives have a fitted effect of over 55% in size
# AmpC detergent – inhibitors of E. coli AmpC beta-lactamase with detergent; P00811; AmpC hydrolysis of nitrocefin, absorbance 480 nm, 0.01% Triton; Potency, µM (titrated, usually from 114 µM), most hits filed as inhibitors; hit rate 0.041% among 370,000; AID 485294; also: nearly all actives have a fitted effect of over 25% in size
# Target sequence (P00811 whole entry, looked up): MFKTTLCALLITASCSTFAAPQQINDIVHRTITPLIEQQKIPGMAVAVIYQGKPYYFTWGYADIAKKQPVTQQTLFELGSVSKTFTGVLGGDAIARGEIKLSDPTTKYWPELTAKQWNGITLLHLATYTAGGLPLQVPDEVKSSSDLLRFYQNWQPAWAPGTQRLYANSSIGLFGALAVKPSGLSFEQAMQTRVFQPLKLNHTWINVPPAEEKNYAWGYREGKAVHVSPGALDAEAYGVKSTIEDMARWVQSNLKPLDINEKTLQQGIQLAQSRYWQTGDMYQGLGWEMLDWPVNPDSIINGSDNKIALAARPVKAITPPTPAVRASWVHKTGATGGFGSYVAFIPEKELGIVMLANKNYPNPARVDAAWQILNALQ
#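 20 mM phosphate pH 7.0 + 0.01% (detergent screen) or 0.0001% Triton X-100; 5.3 nM AmpC reagent; cpd preinc 15 min RT; nitrocefin (800 uM stock) to start; A480 q20 s × 4 min; Activity was normalised to no-enzyme and no-compound control wells.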
# AmpC no deterg – inhibitors of E. coli AmpC beta-lactamase without detergent | AID 485341 | AmpC nitrocefin hydrolysis, absorbance 480 nm, 0.0001% Triton | hit rate 0.52% among 330,000 | Potency, µM (top dose mostly 57.1 µM), usual class: inhibitors | P00811; also: nearly all actives have a fitted effect of over 20% in size
#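 20 mM phosphate pH 7.0 + 0.01% (detergent screen) or 0.0001% Triton X-100; 5.3 nM AmpC reagent; cpd preinc 15 min RT; nitrocefin (800 uM stock) to start; A480 q20 s × 4 min; Activity was normalised to no-enzyme and no-compound control wells.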
# VACV mCherry inh – vaccinia inhibition (mCherry reporter) | Potency, µM (titrated, usually from 36.5 µM), hits mostly inhibitors | hit rate 0.63% among 310,000 | AID 720579 | Vaccinia virus mCherry reporter infection, fluorescence; calls by dose curve; tested in A549 cells; also: nearly all actives have a fitted effect of over 35% in size
# AMA1-RON2 inh – AMA1-RON2 (P. falciparum) interaction inhibition; AlphaScreen AMA1-biotinylated RON2 peptide binding; Potency, µM (highest dose often 58.2 µM), most hits filed as inhibitors; hit rate 0.2% among 360,000; also: nearly all actives have a fitted effect of over 45% in size
#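 AMA1 (3D7) with his tag at 25 nM final met compounds first, then biotinylated RON2 peptide at 25 nM; detection used donor plus acceptor beads, 10 µg/mL apiece, read by AlphaScreen after 30 min at room temperature.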
# Vaccinia Venus – inhibitors of vaccinia virus (Venus reporter); hit rate 0.46% among 330,000; Potency, µM (top dose mostly 36.5 µM), usual class: inhibitors; Vaccinia virus Venus reporter expression, fluorescence; AID 720580; calls by dose curve; tested in A549 cells; also: nearly all actives have a fitted effect of over 30% in size
# SARS PLpro yeast-2 – Validates SARS-CoV PLpro inhibitor hits in yeast; shares compounds with SARS PLpro yeast-1; yeast expressing SARS-CoV PLpro, growth phenotype rescue; calls only; hit rate 19% among 1,000; call rule not given here
# A number is an active result; - = inactive; ? = inconclusive; . = no result given; + = active, no number; [ ] = dose if it differs, or a comment. Unless noted, calls follow the shape of the dose curve; as a rule, active = well fitted curve in the direction sought with a large enough effect; inconclusive = small, poorly fitted or top-dose-only effect, or another doubt; inactive = no such curve, though single readings can be large; an effect the other way counts as inactive or inconclusive.
SMILES,SARS PLpro yeast-1,AmpC detergent,AmpC no deterg,VACV mCherry inh,AMA1-RON2 inh,Vaccinia Venus,SARS PLpro yeast-2
O=C(Nc1ccc(Br)cc1F)c1cnn2c1NC(=C1CC1)C=C2C(F)F,.,.,.,-,.,-,.
CC1=C/C(=N\Nc2ccccc2[N+](=O)[O-])CC(C)(C)C1,-,-,-,-,3.5µM,-,.
Oc1cc2cc(-c3csc(-c4ccc(F)cc4)n3)ccc2[nH]1,.,.,.,-,.,-,.
CCc1cccc(NC(=O)C2CCCN2S(=O)(=O)c2ccc3nc(-c4ccccc4)[nH]c3c2)c1 (stereo not drawn),.,-,.,?,.,?,.
Cn1c(SCC(=O)Nc2ccccc2F)nnc1-c1cccnc1,-,?,-,-,-,-,.
CCOC(=O)c1ccc(N2C(=O)c3n[nH]c(-c4cccs4)c3C2c2cccc(OC)c2)cc1 (stereo not drawn),.,-,.,-,.,-,.
Cc1c(O)c2cccnc2[nH]c1=O,3.55µM,?,-,-,-[2.32 µM],-,-
CO[C@H]1[C@H](NC(=O)c2ccsc2)c2ccccc2C12CCN(Cc1cc3ccccc3o1)CC2,.,.,.,-,.,-,.
O=C(N/N=C/c1ccccc1OC(F)F)c1cc(-c2ccncc2)nc2ccccc12,12.6µM,-,-,-,-,-,+
Cc1ccc(S(=O)(=O)Nc2ccc(O)c(Sc3ncn[nH]3)c2)cc1,-,-,-,?,-,-,.
CCN(CC)S(=O)(=O)c1cc(NC(=O)C2CCN(c3ncnc4sc(C)c(C)c34)CC2)ccc1Cl,-,-,-,?,-,?,.
CCCN1C/C(=C/c2ccc3c(c2)OCO3)C(=O)/C(=C/c2ccc3c(c2)OCO3)C1,14µM,-,-,?,-[11.6 µM],?,-
CNC(=O)Oc1cccc(-c2cn3cc(OC(=O)NC)ccc3n2)c1,11µM,-,-,-,-,-,+
COc1ccc(NC(=O)C(=O)NCC(c2cccnc2)N2CCc3ccccc3C2)cc1 (stereo not drawn),.,-,.,-,.,-,.
CSc1nnc(COc2ccc(C)cc2)n1N,?,-,-,.,-,.,-
Cc1cnc(C)c(-c2cccc3c2OC(CNC(=O)/C=C/c2ccc(F)c(F)c2)C3)n1 (stereo not drawn),.,.,.,-,.,-,.
COc1ccccc1N1CCN(C(=O)Cn2ncc3c(=O)oc4ccccc4c32)CC1,.,-,.,-,.,-,.
COc1ccc(CN(Cc2ccccc2)C(=O)c2ccncc2)cc1COc1ccc(NC(C)=O)cc1,.,.,.,-,.,-,.
CC(C)CSc1nnc(CNC(=O)c2ccccn2)n1C,.,.,.,-,.,-,.
O=C(Oc1c(CN2CCOCC2)cc(Cl)c2cccnc12)c1ccccc1Br,-,-,-,.,-,.,.
Cn1cnc([N+](=O)[O-])c1Oc1ccccc1,-,-,-,28µM,-,?,.
O=S(=O)(c1ccc(NC(=S)NCCC(c2ccccc2)c2ccccc2)cc1)N1CCOCC1,-,?,-,10µM,-,11µM,.
Cc1sc2ncnc(N3CCC(C(=O)N(C)CC(=O)Nc4ccccc4Cl)CC3)c2c1C,-,-,-,-,-,-,.
O=C(NS(=O)(=O)N1CCOCC1)C1=C(N2CCCC2)COC1=O,3.55µM,.,-,-,-,-,-
CNc1ccc(/C=C2\C=Cc3ccccc32)cc1I,.,.,.,-,.,-,.
SMILES,SARS PLpro yeast-1,AmpC detergent,AmpC no deterg,VACV mCherry inh,AMA1-RON2 inh,Vaccinia Venus,SARS PLpro yeast-2
CNC(=O)Oc1ccc(-c2cn3cc(Cl)ccc3n2)cc1,-,-,-,-,-,-,.
Cc1ccc(C(=O)NCCc2nnc3n2CCN(Cc2ccc4ccccc4c2)CC3)c(C)c1,.,.,.,-,.,-,.
Cc1ccc(C)c2[nH]c(=O)c(CCNC(=O)Cc3cccs3)cc12,-,-,-,-,-,-,.
Cc1ccc(S(=O)(=O)ON2C(=O)c3ccccc3C2=O)c(C)c1,-,79µM,-,-,-,-,.
COc1ccc(CCNC(=S)NC(=O)c2ccccc2)cc1C,-,-,11µM,-,-,-,.
Cn1c(=O)c2c(nc(SCc3nc(N)nc(N4CCCCC4)n3)n2C)n(C)c1=O,?,?,-,-,-,-,-
COc1cc(CNc2nc(C)c(-c3ccn(CC4CCCN(C)C4)n3)s2)ccc1F (stereo not drawn),.,.,.,-,.,-,.
CCC1CCc2nc3sc(C(=O)Nc4ccc(C)cc4)c(N)c3cc2C1 (stereo not drawn),.,-,.,-,.,-,.
COC(=O)c1c(OCc2cccnc2)cc(=O)n2c1CCN(C(=O)c1ccc(OC)c(F)c1)CC2,.,.,.,-,.,-,.
CN(C)S(=O)(=O)c1ccc(/C(O)=C2/C(=O)C(=O)N(Cc3cccnc3)C2c2ccncc2)cc1 (stereo not drawn),10µM,-,-,.,-,.,-
O=C(NNc1ccc(Cl)cc1)c1c(F)cccc1Cl,-,-,-,-,-,-,.
CC(=O)Nc1ccc(NC(=O)Cc2sc(C)nc2-c2ccc(C)cc2)cc1,?,-,-,-,-,-,-
COc1cccc(Cn2c(=O)n(Cc3ccccc3)c(=O)c3c2c2cc(OC)ccc2n3C)c1,.,?,.,-,.,-,.
Cc1ccc(N2CC(C(=O)OCC(=O)Nc3ccccc3C)CC2=O)cc1 (stereo not drawn),?,-,-,.,-,.,?
Cc1ccccc1C(=O)N1CCc2c(cnc(C)c2CNC(=O)c2ccc3c(c2)OCO3)C1,.,.,.,-,.,-,.
CCn1c(SCC(=O)N/N=C/C=C/c2ccco2)nnc1-c1ccccc1,-,-,-,-,-,-,.
Cc1cnnc2ccccc12,.,.,.,-,.,-,.
CCNc1nc(NCC)nc(N/N=C/c2ccc(O)c(O)c2)n1,11µM,-,-,.,-,.,-
Cc1ccsc1C1Nc2ccc3ncccc3c2C2=C1C(=O)CC(C)(C)C2 (stereo not drawn),11µM,-,-,?,-,?,-
COc1ccccc1C1CN(Cc2cn(C)nc2C)Cc2ccccc2O1 (stereo not drawn),.,.,.,-,.,-,.
Cc1ccccc1/C=N/Nc1nc2ccccc2[nH]1,-,-,-,?,-,-,.
COc1ccc(N(CC(=O)Nc2cccc(Cl)c2C)S(=O)(=O)c2c(C)nn(C)c2C)cc1,.,-,.,-,.,-,.
COc1ccc(CN2CCCC(n3cc(C(=O)N4CCCCC4)nn3)C2)c(OC)c1 (stereo not drawn),.,.,.,-,.,-,.
CC1CCCN(C(=O)CCS(=O)(=O)c2ccc3c(c2)n(C)c(=O)c(=O)n3C)C1 (stereo not drawn),-,-,-,-,-,-,.
Cc1cccc(NC(=S)Nc2ccccn2)c1,-,-,-,-,-,-,.
SMILES,SARS PLpro yeast-1,AmpC detergent,AmpC no deterg,VACV mCherry inh,AMA1-RON2 inh,Vaccinia Venus,SARS PLpro yeast-2
O=C(NCCc1ccccn1)C1CC12CCN(C(=O)c1c(F)cccc1Cl)CC2 (stereo not drawn),.,.,.,-,.,-,.
CC1CCCCC1NC(=O)NC(=O)CCl (stereo not drawn),?,-,-,-,-,-,+
CCOC(=O)C1CCN(C(=O)COc2cccc(C)c2)CC1,3.55µM,?,-,3.98µM,-,-,-
COc1cc(N/N=C/c2ccccc2O)ncn1,8.91µM,-,-,14.1µM,-,?,?
COc1cccc(NC(=O)C2COc3ccccc3O2)c1 (stereo not drawn),-,?,-,.,-,.,.
CCCCCn1c(=O)c(F)cn(Cc2ccc(OC)c([N+](=O)[O-])c2)c1=O,-,-,-,.,-,.,.
O=C(CCc1ccccc1)NNC(=S)NC(=O)c1ccccc1,-,-,-,-,-,-,.
O=C(c1ccc(Cl)cc1)C(CN1CCCC1)c1ccccc1 (stereo not drawn),-,-,-,.,-,.,.
